Assay [1] in a line: inhibitors of TNFa-induced NFkB p65 translocation, primary screen, imaging, HUVEC, MLSMR starter and 10KST1 sets (AID 438;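 active = inhibition above 20% together with a positive visual image hit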;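 note: compound added about 3h40 before a 20 min TNFalpha stimulation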;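 for inhibition: signal is the nuclear over cytoplasmic p65 intensity ratio per well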). The note with it: HUVEC TNFa-induced p65 nuclear translocation; cell count: measured here: nuclei count (cytotoxicity indicator), at 2.08 µM; inhibition: at 2 µM, stronger effect = higher value, 0% TNFa-plus-vehicle, 100% no-TNFa wells.
Assay [2] in a line: reduction of polyQ htt aggregates in cells – imaging, exon1htt(103Q)mCFP cells, high-content imaging, primary screen (AID 483;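 active = visual image review flags a hit and inhibition of aggregation exceeds 20%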;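 note: compound exposure lasted 3 days before fixation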;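 for nuclei count: percent of the per-plate median nuclei count of sample wells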). The note with it: exon1htt(103Q)mCFP cell line, aggregate imaging, at 2 µM; inhibition of aggregation: stronger effect = higher value; nuclei count: measured here: cell count, toxicity.
Assay [3] can be described thus: endothelial E-selectin expression blockers – imaging, HUVEC, immunofluorescence, MLSMR starter and 10KST1 sets, primary screen (AID 487;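 active = visually confirmed hit in the image check and inhibition above 20%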;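 for inhibition: signal is fraction of cell area covered by stained E-selectin grains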;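 for nuclei count: 100% = median nuclei count of all wells on the same plate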). The note with it: HUVEC TNFalpha-induced E-selectin immunofluorescence imaging, at 2 µM; inhibition: stronger effect = higher value; nuclei count: measured here: cell number, toxicity.
In assay [4] the target is Voltage-gated potassium channel subunit beta-2 (Rattus norvegicus) (UniProt P62483). Nature of the assay: inhibitors of rat Kvbeta2 reductase activity – biochemical, NADPH fluorescence, primary screen (AID 622;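 active = fluorescence slope higher than the sample average by over 3 SD, cut at about -0.22 in these data, passing the limit was not always enough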;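 note: slope of raw intensity against log time taken from 70 to 1610 s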). The note with it: recombinant KvBeta, 4-cyanobenzaldehyde reduction, at 10 µM, stronger effect = higher value.
Voltage-gated potassium channel subunit beta-2 (Rattus norvegicus), sequence (P62483 whole entry, looked up): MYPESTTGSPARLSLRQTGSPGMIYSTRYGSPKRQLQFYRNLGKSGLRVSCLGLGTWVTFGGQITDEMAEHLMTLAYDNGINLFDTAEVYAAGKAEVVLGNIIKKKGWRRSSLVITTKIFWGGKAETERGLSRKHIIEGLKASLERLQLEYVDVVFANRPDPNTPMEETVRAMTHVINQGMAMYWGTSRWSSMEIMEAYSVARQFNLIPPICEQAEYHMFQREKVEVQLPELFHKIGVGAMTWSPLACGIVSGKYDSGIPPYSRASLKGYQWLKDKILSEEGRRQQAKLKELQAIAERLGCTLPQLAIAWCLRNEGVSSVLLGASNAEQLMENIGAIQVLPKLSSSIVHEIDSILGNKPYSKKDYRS
Assay [5] has the same target. Nature of the assay: enhancers of rat Kvbeta2 NADPH turnover – biochemical, NADPH fluorescence, primary screen (AID 623;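 active = NADPH fluorescence slope more negative than the mean of all samples by about 3 SD, 99.7% confidence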;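 note: fluorescence intensity change per second fitted from 20 to 320 s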). The note with it: Recombinant KvBeta, NADPH fluorescence decrease slope, 10 min; at 10 µM; stronger effect = lower value.
The target in assay [6] is Alpha-2C adrenergic receptor (Homo sapiens) (UniProt P18825). Nature of the assay: compounds altering alpha2C-coupled GIRK flux – cell-based, HEK293 alpha2C/GIRK1/2, thallium flux, primary screen (AID 624).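 Note: slope of fluorescence ratio to pre-addition baseline per second over 15 to 24 s.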 The note with it: thallium flux BTC fluorescence, at 10 µM, actives lie on both sides.
Alpha-2C adrenergic receptor (Homo sapiens), sequence (P18825 whole entry, looked up): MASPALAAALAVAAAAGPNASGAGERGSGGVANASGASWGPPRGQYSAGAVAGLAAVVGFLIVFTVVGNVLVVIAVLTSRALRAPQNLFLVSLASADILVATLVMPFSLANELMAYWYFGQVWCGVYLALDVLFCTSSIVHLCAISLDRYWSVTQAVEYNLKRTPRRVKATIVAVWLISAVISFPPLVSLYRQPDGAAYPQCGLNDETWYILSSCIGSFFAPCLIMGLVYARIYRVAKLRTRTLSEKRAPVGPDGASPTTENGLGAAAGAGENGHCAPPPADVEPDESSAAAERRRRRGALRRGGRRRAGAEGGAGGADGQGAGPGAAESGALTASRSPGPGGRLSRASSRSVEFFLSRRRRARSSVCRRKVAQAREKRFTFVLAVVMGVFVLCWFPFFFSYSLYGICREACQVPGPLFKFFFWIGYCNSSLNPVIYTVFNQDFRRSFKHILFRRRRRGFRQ
Assay [7] is described as follows: blockers of RIG-like receptor reporter activation – cell-based, Sendai virus stimulus, luciferase, 10K MLSCN set, TLR/RLR signaling modifier project, primary screen (AID 602276;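 active = inhibition at or above 50% at 10 µM; inactive = inhibition below 50%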;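 note: firefly luciferase from ISG56 promoter only with Renilla not read in this screen; 0% = Sendai virus plus DMSO and 100% = medium plus DMSO without virus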). The note with it: HEK293 RL24 IRF3 luciferase reporter, at 10 µM, stronger effect = higher value. A general note: In a reporter assay the amount or activity of a reporter protein is the signal.
Assay [8] can be described thus: TLR3 IRF3 reporter activation blockers – cell-based, poly I:C stimulus, luciferase, 10K MLSCN set, primary screen (AID 602277;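 active = inhibition of the reporter signal at or above 50%; inactive = inhibition below 50%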). The note with it: HEK293-TLR3 RL24 IRF3 luciferase reporter, at 10 µM, stronger effect = higher value.

Each structure is given as a SMILES string. Active and inactive are the calls of the source.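 Rule for the calls, unless noted: active = fluorescence slope after compound addition differing from the mean of all screened samples at 99.7% confidence, in either direction; inactive = the rest.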

Usually inhibition stands for the relative decrease from the control value, in per cent. Take `CCOC(=O)C1C2C=CC3(CN(c4cccc(Cl)c4)C(=O)C13)O2` (centres undefined): the cell count in assay [1] amounted to 656. For the same compound, the inhibition is -0.3% (inactive) in assay [1], -11.3% (inactive) in assay [3], 13.2% (inactive) in assay [7] and 44.5% (inactive) in assay [8]. Besides, the inhibition of aggregation in assay [2] was 8.1% (inactive). Moreover, the nuclei count was 105% in assay [2] and 110% in assay [3]. For the same compound, in assay [4], the fluorescence slope was -0.398 (inactive). Moreover, the NADPH fluorescence slope in assay [5] was 9e-06 (inactive). Also, in assay [6], the slope is 0.0053 (inactive).
With `CN(C)c1ccc(CNn2cnnc2)cc1`, the cell count in assay [1] came to 499. In addition, the inhibition was 4.4% (inactive) in assay [1], -50.6% (inactive) in assay [3], 5.14% (inactive) in assay [7] and 16.1% (inactive) in assay [8]. In addition, the inhibition of aggregation in assay [2] was 3.2% (inactive). For the same compound, the nuclei count worked out at 68.8% in assay [2] and 102% in assay [3]. In assay [4], the fluorescence slope was -0.369 (inactive). For the same compound, the NADPH fluorescence slope in assay [5] is 1.6e-05 (inactive). Moreover, the slope in assay [6] is 0.00382 (inactive).
For the compound `CC1CCC(NC(=O)C2(C)CCC(=O)N2Cc2cccnc2)CC1` (centres undefined), the cell count in assay [1] worked out at 890. Also, the inhibition was -5.2% (inactive) in assay [1], -7.7% (inactive) in assay [3], 1.39% (inactive) in assay [7] and 32.6% (inactive) in assay [8]. Further, the inhibition of aggregation in assay [2] was 18.3% (inactive). The figures for the nuclei count in assay [2] and in assay [3] were 70.4% and 101%, respectively. In addition, in assay [4], the fluorescence slope was -0.598 (inactive). Besides, the NADPH fluorescence slope in assay [5] was -1.4e-05 (inactive). Besides, in assay [6], the slope was 0.00748 (inactive).
In the case of `O=C(NCCCn1ccnc1)c1cnn2c1NC(c1ccccc1)CC2C(F)(F)F` (centres undefined), the cell count in assay [1] came out at 616. Also, the inhibition was -4.9% (inactive) in assay [1], 6.6% (inactive) in assay [3], -0.0558% (inactive) in assay [7] and 15.6% (inactive) in assay [8]. Further, the inhibition of aggregation in assay [2] is -5.5% (inactive). The nuclei count in assay [2] came out at 98.3%; in assay [3], 93%. Besides, the fluorescence slope in assay [4] is -0.389 (inactive). In addition, the NADPH fluorescence slope in assay [5] is 3.1e-05 (inactive). Besides, the slope in assay [6] is 0.00374 (inactive).
Consider `CCOc1cccc(/C(O)=C2/C(=O)C(=O)N(CCN3CCOCC3)C2c2cccnc2)c1` (centres undefined), for which the cell count in assay [1] stood at 733. For the same compound, the inhibition in assay [1] is -1.1% (inactive); in assay [3] it was -18.1% (inactive); in assay [7], 14.8% (inactive); in assay [8] it was 28.3% (inactive). Moreover, in assay [2], the inhibition of aggregation was -4.6% (inactive). The nuclei count in assay [2] came out at 104%; in assay [3], 97.6%. Also, the fluorescence slope in assay [4] was -0.421 (inactive). The NADPH fluorescence slope in assay [5] was -5e-05 (inactive). Moreover, the slope in assay [6] was 0.00281 (inactive).
Regarding `COc1ccc(C2CC(c3cccs3)n3nc(N)nc3N2)cc1` (centres undefined), the cell count in assay [1] was 619. The inhibition in assay [1] is -6.3% (inactive); in assay [3], -38.1% (inactive); in assay [7], -3.14% (inactive); in assay [8], -18.2% (inactive). For the same compound, the inhibition of aggregation in assay [2] is 7.8% (inactive). Besides, the nuclei count in assay [2] was 122%; in assay [3], 118%. For the same compound, in assay [4], the fluorescence slope was -0.533 (inactive). For the same compound, the NADPH fluorescence slope in assay [5] is -1.5e-05 (inactive). Also, the slope in assay [6] was 0.00849 (inactive).
On to `N#Cc1cc2ccccc2nc1SCC(=O)Nc1ccccc1N1CCOCC1`, for which the cell count in assay [1] came to 448. Besides, the inhibition in assay [1] is 13.7% (inactive); in assay [3], -12.8% (inactive); in assay [7], 9.6% (inactive); in assay [8], 9.63% (inactive). Further, the inhibition of aggregation in assay [2] is 8.2% (inactive). Moreover, the figures for the nuclei count in assay [2] and in assay [3] were 100% and 106%, respectively. Moreover, the fluorescence slope in assay [4] is -0.481 (inactive). In assay [5], the NADPH fluorescence slope was -2.6e-05 (inactive). For the same compound, the slope in assay [6] was 0.00662 (inactive).
With `CCc1nnc(NC(=O)CSc2nnc(-c3cc4ccccc4cc3O)n2CC)s1`, the cell count in assay [1] came out at 674. Besides, the inhibition in assay [1] was -7.8% (inactive); in assay [3], -52.3% (inactive); in assay [7] it was 7.37% (inactive); in assay [8], 11.2% (inactive). In assay [2], the inhibition of aggregation was 1.7% (inactive). Further, the nuclei count in assay [2] stood at 109%; in assay [3], 125%. Besides, the fluorescence slope in assay [4] was -0.511 (inactive). In addition, the NADPH fluorescence slope in assay [5] is 2.5e-06 (inactive). In assay [6], the slope was 0.00587 (inactive).
Take `COC(=O)c1cc(-c2ccccc2)sc1NC(=O)c1cc(C)on1`: the cell count in assay [1] is 365. The inhibition in assay [1] was -2.2% (inactive); in assay [3], -21.2% (inactive); in assay [7], -14.9% (inactive); in assay [8] it was -8.07% (inactive). In addition, the inhibition of aggregation in assay [2] was -13.8% (inactive). Moreover, the nuclei count was determined as 104% in assay [2] and 111% in assay [3]. Also, in assay [4], the fluorescence slope was -0.342 (inactive). In assay [5], the NADPH fluorescence slope is -1.3e-05 (inactive). In assay [6], the slope was 0.00783 (inactive).
As for `COC(=O)CCCCCc1ccc(C(C)=O)s1`, the cell count in assay [1] was found to be 350. In addition, the inhibition in assay [1] was -6.3% (inactive); in assay [3], -65.9% (inactive); in assay [7], 16.6% (inactive); in assay [8], 15.4% (inactive). The inhibition of aggregation in assay [2] was 10.5% (inactive). For the same compound, the nuclei count was found to be 101% in assay [2] and 120% in assay [3]. Besides, in assay [4], the fluorescence slope was -0.496 (inactive). Moreover, the NADPH fluorescence slope in assay [5] is -3.1e-05 (inactive). The slope in assay [6] is 0.00508 (inactive).
As for `COc1cc(NC(=O)C2CCCN2S(=O)(=O)c2cccc3cccnc23)cc(OC)c1OC` (centres undefined), the cell count in assay [1] stood at 667. Moreover, the inhibition in assay [1] is 0.6% (inactive); in assay [3], -75.5% (inactive); in assay [7] it was 14.4% (inactive); in assay [8] it was 32% (inactive). The inhibition of aggregation in assay [2] was 15.1% (inactive). Also, the nuclei count amounted to 77.6% in assay [2] and 110% in assay [3]. The fluorescence slope in assay [4] was -0.598 (inactive). Further, in assay [5], the NADPH fluorescence slope is -3.4e-05 (inactive). The slope in assay [6] is 0.00756 (inactive).
With `c1ccc(-n2c(Sc3cnccn3)nnc2-c2cccs2)cc1`, in assay [1], the cell count worked out at 362. Also, the inhibition was -24.6% (inactive) in assay [1], -37.1% (inactive) in assay [3], -2.69% (inactive) in assay [7] and 12.5% (inactive) in assay [8]. Further, in assay [2], the inhibition of aggregation was 2.4% (inactive). For the same compound, the nuclei count in assay [2] stood at 100%; in assay [3], 149%. In addition, in assay [4], the fluorescence slope is -0.612 (inactive). In assay [5], the NADPH fluorescence slope is -1.5e-05 (inactive). In assay [6], the slope is 0.00525 (inactive).
In the case of `COc1cccc(-n2c(SC3CCOC3=O)nc3ccccc3c2=O)c1` (centres undefined), the cell count in assay [1] worked out at 387. The inhibition in assay [1] is 2.4% (inactive); in assay [3] it was 7.5% (inactive); in assay [7], 2.92% (inactive); in assay [8], 18.7% (inactive). The inhibition of aggregation in assay [2] is -18% (inactive). The nuclei count was 101% in assay [2] and 108% in assay [3]. In addition, in assay [4], the fluorescence slope was -0.435 (inactive). For the same compound, the NADPH fluorescence slope in assay [5] is -5.4e-06 (inactive). Also, in assay [6], the slope was 0.00493 (inactive).
With `O=C(c1ccccc1)c1ccncc1`, the cell count in assay [1] was determined as 391. Also, the inhibition was 7% (inactive) in assay [1], -5.9% (inactive) in assay [3], 19% (inactive) in assay [7] and 27.8% (inactive) in assay [8]. In addition, in assay [2], the inhibition of aggregation was -9.4% (inactive). Moreover, the nuclei count in assay [2] stood at 103%; in assay [3], 119%. The fluorescence slope in assay [4] is -0.399 (inactive). The NADPH fluorescence slope in assay [5] is -2.9e-05 (inactive). Further, the slope in assay [6] was 0.0031 (inactive).
